Only a selection was taken, and hits are over-represented in it overall.
KDM5B inhibitor = blocks human KDM5B histone demethylase activity; KDM5B demethylase, FDH-coupled NADH fluorescence (FDH is formaldehyde dehydrogenase); Potency, µM (top dose mostly 57.7 µM), actives largely listed as inhibitors; 220,000 tested, 2.6% active; AID 1347165; active = well fitted inhibition curve with a large enough effect; also: 0% is about no effect; nearly all actives have a fitted effect of over 70% in size
Target sequence (Q9UGL1 whole entry, looked up): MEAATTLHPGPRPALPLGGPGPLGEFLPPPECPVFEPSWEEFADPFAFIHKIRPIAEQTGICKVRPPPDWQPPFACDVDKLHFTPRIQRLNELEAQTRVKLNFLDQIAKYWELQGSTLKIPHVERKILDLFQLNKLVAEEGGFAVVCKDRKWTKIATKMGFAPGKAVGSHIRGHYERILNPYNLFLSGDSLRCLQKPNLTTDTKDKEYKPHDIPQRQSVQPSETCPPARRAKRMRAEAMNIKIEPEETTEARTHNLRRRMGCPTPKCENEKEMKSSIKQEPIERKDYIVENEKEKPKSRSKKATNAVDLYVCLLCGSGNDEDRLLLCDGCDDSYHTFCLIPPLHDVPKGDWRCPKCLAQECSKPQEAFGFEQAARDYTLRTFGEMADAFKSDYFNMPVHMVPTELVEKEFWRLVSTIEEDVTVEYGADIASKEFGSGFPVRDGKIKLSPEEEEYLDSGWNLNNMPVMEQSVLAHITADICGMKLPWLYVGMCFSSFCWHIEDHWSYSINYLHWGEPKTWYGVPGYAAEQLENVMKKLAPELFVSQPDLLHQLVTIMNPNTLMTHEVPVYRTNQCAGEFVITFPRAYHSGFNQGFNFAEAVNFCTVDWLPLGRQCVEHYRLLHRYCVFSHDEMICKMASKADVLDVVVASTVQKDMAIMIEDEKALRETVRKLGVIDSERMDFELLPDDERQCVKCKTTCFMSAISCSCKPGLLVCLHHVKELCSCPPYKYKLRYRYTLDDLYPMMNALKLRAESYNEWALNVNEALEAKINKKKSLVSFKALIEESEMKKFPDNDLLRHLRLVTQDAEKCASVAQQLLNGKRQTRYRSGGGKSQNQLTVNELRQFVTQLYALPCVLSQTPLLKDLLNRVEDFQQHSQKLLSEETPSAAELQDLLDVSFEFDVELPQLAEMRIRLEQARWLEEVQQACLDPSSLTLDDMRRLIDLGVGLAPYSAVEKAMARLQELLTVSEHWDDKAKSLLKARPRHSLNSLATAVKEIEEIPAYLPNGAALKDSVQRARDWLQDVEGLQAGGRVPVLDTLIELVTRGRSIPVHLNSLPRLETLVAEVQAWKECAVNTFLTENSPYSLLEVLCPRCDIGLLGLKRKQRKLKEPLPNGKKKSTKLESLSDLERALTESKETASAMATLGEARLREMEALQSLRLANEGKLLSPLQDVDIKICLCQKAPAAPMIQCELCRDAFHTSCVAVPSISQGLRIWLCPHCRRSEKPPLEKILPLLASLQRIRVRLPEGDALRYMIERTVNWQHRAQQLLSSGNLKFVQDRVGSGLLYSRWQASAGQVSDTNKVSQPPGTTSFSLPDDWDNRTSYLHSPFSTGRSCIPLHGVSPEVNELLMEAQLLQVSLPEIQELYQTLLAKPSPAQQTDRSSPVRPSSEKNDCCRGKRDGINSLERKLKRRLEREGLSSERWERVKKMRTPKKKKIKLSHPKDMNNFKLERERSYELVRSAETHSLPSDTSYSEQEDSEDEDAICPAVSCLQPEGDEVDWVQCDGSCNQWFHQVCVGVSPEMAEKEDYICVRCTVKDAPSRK
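Measured: NADH fluorescence change, 30 min, RT. System: KDM5BΔAP 200 nM final, H3K4me3 peptide, α-KG, Fe(II), ascorbate, NAD⁺ plus FDH, pH 7.5 HEPES. Compounds: titrated, 10 min pre-incubation with enzyme.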
* marks the source's active call; other numbers are inactive results; i = inactive. Potency is read from the fitted curve at half-maximal effect.

SMILES	KDM5B inhibitor
CCOc1cc(CNCc2ccco2)ccc1O	i
CCN1CCN(c2oc(-c3ccc(S(=O)(=O)N(CC)CC)cc3)nc2C#N)CC1	i
CCOc1cc(=O)n2c(c1C(=O)NCc1ccc3c(c1)OCO3)CCCC2	i
Cc1ccc2c(=O)cc(C(=O)Nc3sc4c(c3C#N)CCCC4)oc2c1	i
N#Cc1ccc(COc2ccccc2C#N)cc1	i
Cc1ncoc1C(=O)N1CCC2(CC1)CCC(O)(CN(C)C)CC2	i
CN1C(=O)CCCCC1C(=O)N1CCc2ccccc21 (stereo not given)	i
O=C(NNC(=O)C1CCCC1)c1ccc(Cl)cc1	i
Cc1cc(C)c(NC(=O)C(C)OC(=O)c2ccc3ccccc3n2)c(C)c1 (stereo not given)	i
O=c1ncn(Cc2ccccc2)c2ccc(NCCOc3ccccc3)nc12	35.5µM*
NC1CCc2nn(CC(=O)N3CCc4ccccc43)c(=O)n2CC1 (stereo not given)	i
COc1ccc(-c2nn(-c3ccccc3)cc2C(=O)NCC(C)(C)N2CCOCC2)cc1OC	i
Cc1noc(C)c1C(=O)N1CCCC(c2nnc3n2CCNC3)C1 (stereo not given)	i
Cn1ccnc1-c1cn(Cc2scnc2-c2ccccc2)nn1	i
Cc1cccc(C)c1NS(=O)(=O)c1cccc(C(F)(F)F)c1	i
CCn1cnc2c1c(=O)n(CC(=O)OCCOc1cccc(Cl)c1)c(=O)n2Cc1ccccc1	i
c1csc(CN2CCn3c(nnc3C3CCCNC3)C2)c1 (stereo not given)	i
COC(=O)C(NC(=O)c1ccccc1OC)(Nc1nc(C2CC2)cs1)C(F)(F)F (stereo not given)	i
CNc1nc(-c2c(C(=O)OC)c(C)n(C3CC3)c2C)cs1	i
CCOc1ccc2c(n1)CCN(C(=O)c1ccc(C)s1)C2	i
COC(=O)[C@@H]1Cc2ncn(Cc3ccc(OC)cc3)c2CN1C(=O)C1CCCCC1	i
Cc1ccc2c(=O)cc(C(=O)N3CCN(c4cccc(Cl)c4)CC3)oc2c1C	i
CCOc1ccc(CN2CCN(c3cc(C)nc(NC)n3)CC2CCO)cc1 (stereo not given)	i
COc1cccc(CCC(=O)N2CCC(OCC3CC3)C2)c1 (stereo not given)	i
CCn1ccc2oc(C)c(C(=O)N3CCN(c4ccc(F)cc4)CC3)c2c1=O	i
SMILES	KDM5B inhibitor
COCCNc1oc(-c2ccco2)nc1S(=O)(=O)c1ccc2c(c1)OCCO2	i
O=C(Nc1ccccc1C(F)(F)F)c1ccccc1Cl	i
CCOCC1(C)COc2ccc(C(=O)Nc3cccc(OC)c3)cc2N1 (stereo not given)	31.6µM*
COCCOC1CCN(C(=O)CCc2cccc(OC)c2)CC1	i
CCOC(=O)CCNC(=O)N1CCc2c(nc3cc(-c4ccccc4)[nH]n3c2=O)C1	28.2µM*
Cc1cn2nc(C(=O)NCCC3=CCCCC3)cc2c(N2CCCC2)n1	10µM*
O=C(NCc1cccs1)c1nc(-c2ccccc2)c2ccccn12	11.2µM*
Cc1nc2c(c(=O)[nH]1)C(c1cc(F)cc(F)c1)CC(=O)N2 (stereo not given)	i
Cc1cc(-c2cnc3n[nH]c(-c4ccccc4)c3n2)ccn1	i
COc1ccc(/C=C2\Oc3cc(OC(=O)C(C)(C)C)ccc3C2=O)c(OC)c1OC	i
CN(C)C[C@@H]1CN(c2ccncn2)C[C@H]1NC(=O)c1ccco1	i
COc1ccc(-c2noc(-c3cccn3CC(=O)NCc3ccc(OC)c(OC)c3)n2)cc1F	i
O=C(NCc1ccccc1Cl)c1cc2n(n1)CC(c1ccc(Cl)cc1)OC2 (stereo not given)	i
N#Cc1nc(-c2ccc(Cl)cc2)oc1NCc1ccc(Cl)cc1	i
COc1cccc(NC(=O)C(=O)c2c(C)[nH]c3ccccc23)c1	i
O=C(CN1CCN(c2ccccn2)CC1)Nc1cc(F)ccc1F	i
Cn1nc(-c2nncn2CC2CC2)c2c1CCN(C(=O)c1n[nH]c3ccccc13)C2	20µM*
CC(C)Cn1nc(C(=O)Nc2ccc(Br)cc2F)c2ccccc2c1=O	i
CC(=O)N(Cc1ccc(C(C)C)cc1)C1CC1	i
O=S(=O)(NCc1ccccc1F)c1ccc2c(c1)OCCO2	i
CC(C)N(c1ccccc1)c1ccc(NC(=O)c2cccc(N(C)C)c2)cc1	i
COc1ccc(-c2cc(-c3c(C)noc3C)cc3c2C(=O)N(C)C3)cn1	31.6µM*
O=C([C@@H]1Cc2nc[nH]c2CN1CC1CC1)N1CCCC1	i
O=C(c1nc(-c2cccnc2)no1)N1CCN(c2ccc(Cl)cc2)CC1	i
CC(C)CNC(=O)c1ccc2c(c1)CCCN2C(=O)c1cccc(Cl)c1	i
SMILES	KDM5B inhibitor
O=C(/C=C/c1ccc(Cl)c(Cl)c1)NC1CCC(O)CC1 (stereo not given)	i
O=C(Nc1ncc(-c2ccccc2)c2c1OCC2)C1CCOCC1	i
Cc1ccc(S(=O)(=O)N2CC(C(=O)NCc3ccncc3)C3(CCOCC3)C2)c(C)c1 (stereo not given)	i
O=C(O)c1ccc(CC2CCN(C(=O)c3cccc(Cn4cccn4)c3)C2)cc1 (stereo not given)	i
Cc1c(Cl)cccc1NC(=S)NCCc1ccccc1	i
Fc1ccccc1-c1nc(NC2CCCCC2)c2ccccc2n1	i
N#CCOc1ccc2c(=O)c(-c3ccc(Br)cc3)c(C(F)(F)F)oc2c1	i
Cc1c(-c2ccccc2)nc2ccc(Br)cc2c1C(=O)O	i
CN1CC(=O)N(c2ccccc2)Cc2c1ncnc2N1CCc2ccccc2C1	25.1µM*
Cn1c(CNC(=O)C2(Cc3ccccc3)CCCCC(=O)N2)nc2ccccc21 (stereo not given)	17.8µM*
Cc1ccc2c(C)cc(SCC(=O)Nc3cccc(F)c3)nc2c1	i
O=C(c1ccccc1)N1CCc2nnc(C3CC3)n2CC1	i
O=C(c1cnc(N2CCOCC2)c2ccccc12)N1CCN(c2ccc(F)cc2)CC1	i
CNc1cc(C)nc(N2C[C@H]3CN(C(=O)N(C)C)C[C@@]3(C(=O)O)C2)n1	22.4µM*
Cc1[nH]c2ccccc2c1SCCNC(=O)c1ccccc1F	i
COc1cccc(NC(=O)c2ccc3c(c2)NC(C)(CNc2ccccc2)CO3)c1 (stereo not given)	12.6µM*
COC(=O)[C@@H]1Cc2c([nH]c3ccccc23)[C@H]2C[C@@H](NCCNC(C)=O)C[C@@H](c3ccc(-c4ccccc4)cc3)N21	i
O=C(CCC1CCN(C(=O)c2ccccc2)CC1)NCCCN1CCCC1=O	i
CCC(C)NC(=O)Cn1c(=O)c2c(ncn2C2CCCC2)n(Cc2ccccc2)c1=O (stereo not given)	i
COc1ncccc1-c1cccc(CCOc2cnc3c(ccn3CC(=O)O)c2)c1	39.8µM*
O=C(c1ccc(F)c(Cl)c1)N1CCC[C@H]1c1nc(-c2ccccc2)no1	i
Cc1ccc(F)c(NC(=O)c2cc3c(N4CCSCC4)nc(C)cn3n2)c1	31.6µM*
COc1ccc(CNC(=O)CSc2nnc(C)n2C2CC2)cc1	i
COc1cccc(C2CC(=O)N(c3cccc(C(F)(F)F)c3)C3=C2C(=O)OC3)c1OC (stereo not given)	i
